Assay outcomes as filed in PubChem.
A selection: hits, their analogues and other compounds. The true share with any hit is near 0.96%.
Texas Red fluor: compound fluoresces in the Texas Red spectral region; Compound fluorescence, Texas Red channel, 547/618 nm; hits give high values; max dye-equivalent concentration, M; 59,000 compounds, 0.06% hits; AID 587; in the data active means max dye-equivalent concentration above about 10 nM; inconclusive means between about 1.1 nM and that limit
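Dye-equivalent concentrations come from scaling compound signal (ex 547, em 618 nm) to six Texas Red standard concentrations run on every plate, after 15 min room-temperature incubation in pH 8.0 Tris (100 mM).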
Resorufin autofl: resorufin region autofluorescence; AID 588; max dye-equivalent concentration, M; Compound fluorescence, resorufin region 547/598 nm, buffer; hits give high values; 59,000 compounds, 0.04% hits
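Read-out: intrinsic compound fluorescence at ex 547/em 598 nm after 15 min at RT in pH 8.0 Tris (100 mM). Values expressed as resorufin-equivalent concentration from per-plate standard series.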
Rhodamine autofl: compound fluoresces in the rhodamine spectral region; Rhodamine-region fluorescence, 547/598 nm, Tris buffer; hits give high values; 59,000 compounds, 0.05% hits; max dye-equivalent concentration, M; in the data active means max dye-equivalent concentration above about 11 nM; inconclusive means between about 1.1 nM and that limit
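A six-point rhodamine series on each plate calibrates the signal. Compounds sit in 100 mM Tris (pH 8.0) for 15 min at ambient temperature before imaging through 547 nm/598 nm filters.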
A647 autofl: compound autofluorescence in A647 spectral region | Compound fluorescence, A647 channel (570/671 nm), Tris buffer | max dye-equivalent concentration, M | 59,000 tested, under 10 active;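 further: values scaled relative to a standard on each plate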
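Each compound's intrinsic fluorescence at 570 nm excitation and 671 nm emission is measured across its concentration series in 100 mM Tris, pH 8.0, after 15 min at room temperature, and reported relative to an A647 curve.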
A488 fluor: compound autofluorescence in A488 spectral region | compound autofluorescence, A488 spectral region, dye equivalency; Compound Type: qHTS ECL - MLSMR | max dye equivalency, M | 59,000 compounds, 0.1% hits | AID 591
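Intrinsic compound fluorescence is measured in 100 mM Tris buffer at pH 8.0 following 15 min incubation at room temperature. Intensities at 480 nm excitation/540 nm emission are calibrated to an on-plate A488 concentration series, giving dye-equivalent concentrations.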
Fluorescein autfl: fluorescein region autofluorescence. Compound autofluorescence, 480/540 nm, fluorescein-equivalent; hits give high values. 59,000 compounds, 0.91% hits. max fluorescein-equivalent concentration, M; in the data active means max fluorescein-equivalent concentration above about 10 nM; inconclusive means between about 1.1 nM and that limit
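Each compound is tested across a concentration series in 100 mM Tris buffer at pH 8.0. After 15 min at room temperature, plates are imaged with 480 nm excitation and 540 nm emission filters, and intensities are converted to fluorescein-equivalent values.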
* marks the source's active call; other numbers are inactive results; i = inactive; ? = inconclusive. Unless noted, how the calls were made is not given here.

SMILES	Texas Red fluor	Resorufin autofl	Rhodamine autofl	A647 autofl	A488 fluor	Fluorescein autfl
COCCCNC(=O)C(C#N)c1nc2ccccc2nc1N1CCN(Cc2ccccc2)CC1 (stereo not given)	i	i	i	3e-08	i	i
Oc1ccc2cccnc2c1	i	i	i	4.2e-08	i	1.6e-08M*
COc1ccc(OC)c([C@H]2Nc3ccccc3NC3=C2C(=O)CC(C)(C)C3)c1Br	?	i	i	1e-09	i	i
COc1ccc(C(=O)N2CCC3(CC2)CN(C(=O)Nc2cccc(C#N)c2)C3)cc1	i	i	i	1e-09	i	1.1e-08M*
C/C(=N\NC(=O)c1ccncc1)c1ccc2ccccc2c1O	i	i	i	1.1e-08	?	3.5e-08M*
COc1cccc(/C=C/c2ccncc2)c1OC	i	i	i	2.7e-08	i	i
CC(C)(C(=O)O)c1ccc([C@@H](O)CCCN2CCC(C(O)(c3ccccc3)c3ccccc3)CC2)cc1	?	i	i	2.1e-08	i	?
c1ccc(CCNc2ncnc3c2nnn3Cc2ccccc2)cc1	i	i	i	2.6e-09	i	1.2e-08M*
O=C(CCN1C(=O)C2CC=C(Cl)CC2C1=O)N1CCCCC1 (stereo not given)	i	i	i	2.3e-08	?	2.9e-08M*
CCCCC#Cc1nc(N)c2ncn([C@@H]3O[C@@H](C(=O)NCC)[C@H](O)[C@@H]3O)c2n1	i	i	i	4.5e-09	i	i
Cc1ccc(C2NC(=O)c3c(sc4c3CCN(C)C4)N2)o1 (stereo not given)	i	i	i	4e-08	i	1.2e-08M*
CCOC(=O)c1cnc(-n2nc(C)cc2C)nc1NC	i	i	i	1.8e-09	i	1e-08M*
OC[C@@H]1O[C@H](O)[C@@H](Cl)[C@H](O)[C@@H]1O	?	i	i	8.7e-09	i	i
CN1CCN([C@@H]2Cc3ccccc3Sc3ccc(Cl)cc32)CC1	i	i	i	1e-09	i	?
COc1cccc2cc(-c3nc(-c4cccs4)cs3)c(=O)oc12	i	i	i	1e-09	i	2.4e-08M*
O=c1c(-c2cccs2)nc2cnc(N3CCOCC3)nc2n1-c1ccccc1	i	i	i	1e-09	i	?
CCN1CC=C2C(C#N)=C(N)C(C#N)(C#N)[C@H](c3cccc(OC)c3OC)[C@H]2C1	i	i	i	1e-09	?	9.6e-08M*
CC1CC=C2C(C#N)=C(N)C(C#N)(C#N)C(c3cccs3)C2C1 (stereo not given)	i	i	i	2.4e-08	i	2.7e-08M*
O=C1OC(=O)[C@@H]2[C@@H]1[C@@H]1CC[C@H]2O1	i	i	i	1e-09	i	?
CC[C@@]1(O)C(=O)OCc2c1cc1n(c2=O)Cc2cc3c(CN(C)C)c(O)ccc3nc2-1	?	i	i	4.7e-09	2.1e-08M*	4.3e-07M*
CCN1C(=O)/C(=C\N2CCCc3ccccc32)SC1=S	?	i	i	2.7e-09	i	2e-08M*
NC(=S)NCCC[C@@H](N)C(=O)O	i	i	i	1.5e-09	i	i
CN1C2C=C3C(C#N)=C(N)C(C#N)(C#N)[C@@H](c4ccsc4)[C@@H]3C1CC2 (stereo not given in full)	?	i	i	3e-09	i	i
Nc1ccn([C@H]2CC[C@H](CO)O2)c(=O)n1	i	i	i	4.6e-08	i	?
CCC(=O)c1ccc(OCC(=O)N2CCc3cc(OC)c(OC)cc3C2)cc1	i	i	i	5.8e-09	i	?
SMILES	Texas Red fluor	Resorufin autofl	Rhodamine autofl	A647 autofl	A488 fluor	Fluorescein autfl
CNC(=O)[C@@H]1O[C@@H](n2cnc3c(NCc4cccc(I)c4)ncnc32)[C@H](O)[C@@H]1O	?	i	i	1e-09	i	?
OC[C@@H]1O[C@@H](n2cnc3c(N[C@@H]4C[C@@H]5CC[C@H]4C5)ncnc32)[C@@H](O)[C@H]1O	?	i	i	2.3e-09	i	i
CSc1nc(N)c2ncn([C@@H]3O[C@@H](COP(=O)(O)OP(=O)(O)O)[C@@H](O)[C@H]3O)c2n1	?	i	i	1.7e-09	i	?
CN(C)CCCNc1cc(O)c2c(c1O)C(=O)c1ccccc1C2=O	4.6e-08M*	1.3e-08M*	1.8e-08M*	5e-09	i	?
CN(C)c1ccc(/C=C/c2ccncc2)cc1	i	i	i	2.6e-08	i	1.2e-08M*
CN(C)c1ccc(/C=C/c2cc[n+]([O-])cc2)cc1	?	i	i	5e-09	1.5e-08M*	2.9e-07M*
N#CC1=C(N)N2C(=C(C#N)C1c1ccccc1)Sc1ccccc12 (stereo not given)	i	i	i	4.6e-08	?	4.2e-08M*
N[C@@H](Cc1c[nH]c2ccccc12)C(=O)NCC(=O)O	i	i	i	3.8e-09	i	i
C=CCn1c(=O)/c(=C/c2ccc(C)o2)s/c1=C(/C#N)C(=O)c1ccccc1	i	i	i	2.2e-08	?	9.9e-08M*
O=C(O)c1cc2c(cc1S(=O)(=O)O)[C@H]1[C@@H]([C@H]3[C@H]2[C@@]2(Cl)C(Cl)=C(Cl)[C@]3(Cl)C2(Cl)Cl)[C@]2(Cl)C(Cl)=C(Cl)[C@@]1(Cl)C2(Cl)Cl	i	i	i	6.9e-09	i	?
CC(=O)[C@@]1(O)Cc2c(O)c3c(c(O)c2[C@H](O[C@H]2C[C@H](N)[C@H](O)[C@H](C)O2)C1)C(=O)c1ccccc1C3=O	?	2.4e-08M*	4.2e-08M*	6.7e-08	2.4e-08M*	4.7e-07M*
Cc1ccc(-c2c3c(=O)n(C)c(=O)n(C)c3c3c(C)cc(C)nn23)cc1	?	i	i	2.7e-08	i	1.3e-08M*
C=C[C@H]1CN2CC[C@@H]1C[C@H]2[C@@H](O)c1ccnc2ccc(OC)cc12	i	i	i	6.1e-08	i	?
CCOC(=O)CSc1nnc(N)s1	?	i	i	2.3e-09	i	?
CCNc1ncc2nc(-c3cccc(C#N)c3)c(=O)n(Cc3cccc(OC)c3)c2n1	i	i	i	1.8e-09	i	?
CC(=O)Nc1c2c3c(cccc3n(C)c1=O)C(=O)c1ccccc1-2	i	i	i	1e-09	?	1.7e-08M*
Cc1cccc(S(=O)(=O)c2c(N)n(Cc3ccco3)c3nc4ccccc4nc23)c1	i	i	i	1.5e-08	i	1.7e-08M*
CC(=O)O[C@@H]1CC[C@]2(C)[C@H]3CC[C@]4(C)[C@H](C[C@H]5CCCC[C@@]54C(C)=O)[C@@H]3CC(=O)[C@@]2(O)C1	?	i	i	4.7e-09	i	i
N#CC1=C(N)N(c2ccccc2)C2=C(C(=O)CCC2)C1c1ccsc1 (stereo not given)	i	i	i	2.9e-09	i	i
